Measurements: PubChem BioAssay AID651650 (Sanford-Burnham Center for Chemical Genomics, 2012)

Each compound was assayed against Neuropilin-1 (Homo sapiens) (UniProt O14786) (assay: blockers of CendR peptide binding to NRP-1 – biochemical, FP and AlphaScreen panel, dose response (AID 651650)). Details: NRP-1 b1b2 / RPARPAR peptide binding, FP or AlphaScreen; run 1, at 100 µM (top of the series).
Chain of Neuropilin-1 (Homo sapiens) (O14786 whole entry, looked up): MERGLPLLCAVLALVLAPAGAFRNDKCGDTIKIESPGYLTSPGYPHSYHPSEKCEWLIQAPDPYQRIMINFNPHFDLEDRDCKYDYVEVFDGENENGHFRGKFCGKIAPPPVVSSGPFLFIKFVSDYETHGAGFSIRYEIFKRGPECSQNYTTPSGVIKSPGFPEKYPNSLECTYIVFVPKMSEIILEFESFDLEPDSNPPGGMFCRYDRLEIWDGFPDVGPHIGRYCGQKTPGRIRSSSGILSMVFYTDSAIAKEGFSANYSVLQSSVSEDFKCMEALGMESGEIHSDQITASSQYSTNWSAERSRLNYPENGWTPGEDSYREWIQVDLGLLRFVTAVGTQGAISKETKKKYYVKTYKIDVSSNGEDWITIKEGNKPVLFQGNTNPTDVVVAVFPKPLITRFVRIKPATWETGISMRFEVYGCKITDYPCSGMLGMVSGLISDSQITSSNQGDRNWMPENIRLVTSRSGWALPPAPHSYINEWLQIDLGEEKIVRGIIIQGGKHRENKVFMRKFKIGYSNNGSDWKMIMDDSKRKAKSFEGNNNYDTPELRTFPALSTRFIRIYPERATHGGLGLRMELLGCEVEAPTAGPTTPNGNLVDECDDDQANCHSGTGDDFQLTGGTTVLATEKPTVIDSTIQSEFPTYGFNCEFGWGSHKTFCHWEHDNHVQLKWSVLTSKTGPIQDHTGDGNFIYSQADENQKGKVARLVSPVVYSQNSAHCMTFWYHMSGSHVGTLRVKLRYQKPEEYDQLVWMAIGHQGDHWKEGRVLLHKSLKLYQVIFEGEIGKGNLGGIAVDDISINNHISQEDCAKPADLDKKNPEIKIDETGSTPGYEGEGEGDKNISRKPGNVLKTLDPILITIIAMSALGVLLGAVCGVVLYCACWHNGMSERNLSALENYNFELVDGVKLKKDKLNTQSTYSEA

Compared with CC(C)(C)OC(=O)N1CCN(C(=O)c2[nH]cnc2C(=O)NCc2ccccc2)CC1, CC(C)(C)C(=O)COC(=O)c1cc(-c2ccncc2)nc2ccccc12 is lower in inhibition: 34.4% for the first, 19.4% for the second.

Compared with CCOC(=O)Cc1cnc(NC(=O)NC(C(=O)OCC)(c2ccccc2)C(F)(F)F)s1 (stereo not drawn), COC(=O)c1ccccc1NC(=O)CSc1nc(C)cc(C)n1 is lower in inhibition: 99.2% for the first, 45.7% for the second.

Going from Cc1ccccc1/C=C/c1nc2ccccc2c(=O)n1CCc1ccccc1 to COc1ccc2c(c1)N(C)/C(=C1/SC(=NCc3ccccc3)N(c3ccccc3)C1=O)S2, the inhibition rises from 34.1% to 36.5%.

Going from O=S(=O)(c1ccccc1)c1nc(-c2ccc(F)cc2)oc1N1CCOCC1 to CNc1nc(-c2ccc3c(c2)CCN3C(=O)c2ccccc2F)cs1, the inhibition falls from 24.8% to 14.5%.

Compared with Cc1cccc(N(CC(=O)NC2CCCC2)C(=O)CS(=O)CC(=O)Nc2ccc3c(c2)OCO3)c1C (stereo not drawn), O=C(Nc1cccc2c1CCCC2)c1cc(C2CCCCN2C(=O)CCCc2ccccc2)on1 (stereo not drawn) is lower in inhibition: 49% for the first, -15% for the second.

Compared with OCCNc1ncnc2ccc(Br)cc12, CCN(Cc1ccncc1)C(=O)c1cc(COc2ccc(F)cc2F)on1 is lower in inhibition: 66.8% for the first, 18.1% for the second.

Going from Nc1ccc(C(=O)Nc2ccc(Nc3ccncc3)cc2)c([N+](=O)[O-])c1 to Cc1[nH]n(-c2ccccc2)c(=S)c1C=Nc1cccc([N+](=O)[O-])c1, the inhibition falls from 102% to 14.4%.

Going from O=C1CCC/C=C\C[C@@H](CC(=O)N(CCO)Cc2ccccc2)C(=O)N2CCC[C@H]2CO1 to COc1ccccc1N1CCN(C2CCCN(C(=O)Cn3cccn3)C2)CC1 (stereo not drawn), the inhibition rises from -2.11% to 38.2%.

Going from COc1cccc(N2[C@@H](CC(C)=O)c3ccc(/C=C/C(C)=O)cc3S2(=O)=O)c1 to COC(=O)C[C@H]1c2cc(F)ccc2S(=O)(=O)N1C(C)C, the inhibition rises from 10.9% to 29.9%.

Going from CCCCc1ccc(S(=O)(=O)N2CCC3(CC2)OCCO3)cc1 to O=C(O)CCCC(=O)N1CCc2cc(S(=O)(=O)N3CCc4ccccc43)ccc21, the inhibition falls from 16.7% to -2.42%.

First: CCN(CCCNC(=O)CNC(=O)c1nn(-c2ccc(OC)cc2OC)c(=O)c2ccccc12)c1cccc(C)c1
Second: CCOCCCNC(=O)C(c1ccc(C)cc1)N(Cc1cccs1)C(=O)c1ccccc1O (stereo not drawn)
The inhibition of the first is lower: 24.3% for the first, 24.4% for the second.

First: CC(NCCOCCOc1ccccc1)c1ccccc1 (stereo not drawn)
Second: Cn1c(=NC(=O)COc2ccccc2)sc2ccccc21
The inhibition of the first is higher: 39.6% for the first, -1.2% for the second.

Going from O=C(NCCCN1CCOCC1)c1ccc2c(=O)n(-c3ccc(F)c(Cl)c3)c(=S)[nH]c2c1 to CCOC(=O)C1=C(C)NC2=C(C(=O)CCC2)C1c1cn(Cc2ccc(Cl)cc2Cl)nc1-c1ccccc1 (stereo not drawn), the inhibition rises from 35.9% to 72.6%.

Compared with Cn1c(=O)c2c(ncn2CC(COCc2ccccc2)OCc2ccccc2)n(C)c1=O (stereo not drawn), COc1ccc(Cn2c3ccc(OC)cc3c3nc4ccccc4nc32)cc1 is higher in inhibition: 54.8% for the first, 78.8% for the second.

Going from Cc1ccccc1OCC1Cc2c(nc(N)c(C#N)c2N)O1 (stereo not drawn) to Cc1onc(-c2ccc(Cl)cc2Cl)c1-c1csc(COc2ccccc2)n1, the inhibition rises from -18.4% to 65.6%.

Going from COc1ccncc1-c1csc(C(O)c2ccccc2)n1 (stereo not drawn) to O=C(CSc1nnc(CNC(=O)C23CC4CC(CC(C4)C2)C3)n1-c1ccccc1)Nc1ccc(F)cc1, the inhibition rises from 3.78% to 4.39%.

Compared with CSc1nc2ccccc2c(=O)n1C1CCOC(C)(C)C1 (stereo not drawn), c1ccc2c3n(nc2c1)CCCO3 is higher in inhibition: 19.3% for the first, 27.6% for the second.

Going from CC1CCC(NC(=O)C2CCC(CNS(=O)(=O)c3cccc4cccnc34)CC2)CC1 (stereo not drawn) to CCOC(=O)C1CCN(Cc2ccc3ccccc3c2)CC1, the inhibition rises from 19% to 52.3%.

Compared with COc1ccc2c(c1OC)CN1CCc3cc4c(cc3[C@@H]1[C@@H]2O)OCO4, CC1CCN(C(=O)CSc2nncn2C)CC1 is higher in inhibition: -3.65% for the first, 0.359% for the second.
